Shown are actives, neighbours in structure and some others; about 4.6% of the full set was active somewhere.
CF NFkB inh: cystic fibrosis NF-kB activation inhibition; KKLEB NF-kB-GFP reporter, PAF-induced, GFP fluorescence overnight; inhibition, % at 5 µM; 360,000 tested, 0.86% active; AID 588850;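 active = at least 50% inhibition at 5 µM, scaled per plate between neutral and stimulator controls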;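 note: PAF is a Pseudomonas aeruginosa culture filtrate used as stimulus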
ABHD5 PLIN5 PPI: ABHD5-PLIN5 protein interaction inhibition; Q00G26+Q8WTS1; Split G. princeps luciferase complementation, luminescence, 4 h; inhibition, % at 4 µM; 360,000 tested, 0.78% active; AID 602281;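 active = inhibition above the mean inhibition across every tested compound plus 3 SD, cut at about 22% in these data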
KKLEB cytotox: CF airway cell cytotoxicity counter-screen. activity change (cytotoxicity), % at 5 µM. 360,000 tested, 0.36% active. KKLEB CF airway cells viability, ATPlite luminescence, overnight; active compounds read low; cells stimulated with P. aeruginosa culture filtrate;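 active = corrected activity change at or below -50% at 5 µM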
Mdm2-MdmX inh: disrupts the human Mdm2-MdmX interaction. inhibition, % at 8 µM. SaOS-2 split-luciferase Mdm2/MdmX complementation, luminescence. 330,000 tested, 3% active. O15151+Q00987. AID 485346;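 active = inhibition of at least 50% at 8 µM in the primary screen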
Target sequence (O15151 whole entry, looked up): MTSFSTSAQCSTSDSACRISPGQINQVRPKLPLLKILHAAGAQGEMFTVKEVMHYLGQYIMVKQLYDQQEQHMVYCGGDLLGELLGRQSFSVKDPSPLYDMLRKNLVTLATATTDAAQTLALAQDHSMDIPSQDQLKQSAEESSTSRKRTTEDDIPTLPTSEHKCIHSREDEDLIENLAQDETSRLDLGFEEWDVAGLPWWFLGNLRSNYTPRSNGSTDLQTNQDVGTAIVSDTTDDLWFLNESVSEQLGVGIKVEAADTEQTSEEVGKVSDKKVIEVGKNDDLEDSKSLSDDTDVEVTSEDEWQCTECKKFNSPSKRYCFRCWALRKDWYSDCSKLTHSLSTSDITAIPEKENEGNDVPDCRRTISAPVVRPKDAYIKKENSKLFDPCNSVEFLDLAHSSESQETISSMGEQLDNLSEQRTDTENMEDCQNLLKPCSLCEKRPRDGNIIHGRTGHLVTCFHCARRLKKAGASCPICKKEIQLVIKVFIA
Target sequence (Q00987 whole entry, looked up): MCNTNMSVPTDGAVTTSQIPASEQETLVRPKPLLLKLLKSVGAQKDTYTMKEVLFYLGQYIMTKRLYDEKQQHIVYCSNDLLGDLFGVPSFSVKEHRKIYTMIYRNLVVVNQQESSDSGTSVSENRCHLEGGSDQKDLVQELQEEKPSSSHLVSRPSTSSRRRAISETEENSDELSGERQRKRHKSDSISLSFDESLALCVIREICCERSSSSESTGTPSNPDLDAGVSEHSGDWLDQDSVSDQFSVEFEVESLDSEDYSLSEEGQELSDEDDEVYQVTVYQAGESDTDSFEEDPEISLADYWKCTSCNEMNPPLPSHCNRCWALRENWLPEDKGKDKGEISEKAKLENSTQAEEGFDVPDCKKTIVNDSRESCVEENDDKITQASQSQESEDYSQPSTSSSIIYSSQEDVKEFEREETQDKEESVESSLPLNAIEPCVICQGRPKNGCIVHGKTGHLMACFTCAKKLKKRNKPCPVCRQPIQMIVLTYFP
HIF-2a block: inhibitors of HIF-2a; 786-0 RCC cells HIF-2a reporter, luciferase luminescence, overnight; 360,000 tested, 0.72% active; inhibition, % at 18.8 µM;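 active = inhibition of the luminescence signal of 40% or more relative to plate controls, in a single-dose primary screen at 18.75 µM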
Peg3 promoter: reduces Peg3 promoter-driven luciferase expression in HeLa; HeLa PEG-Prom luciferase reporter, luminescence, overnight; inhibition, % at 20 µM; 360,000 tested, 1.7% active; AID 588405;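 active = inhibition of at least 50% at 20 µM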
Mdm2 MdmX conf: confirmation of human Mdm2/MdmX interaction inhibitors. 10,000 tested, 55% active. shares compounds with Mdm2-MdmX inh. Mdm2-MdmX binding, luminescent assay. inhibition, % at 8 µM; in the data active = inhibition above about 40%
FLuc counter: counter-screen for Mdm2/MdmX inhibitors: full-length luciferase | shares compounds with Mdm2-MdmX inh | SaOS-2 full-length luciferase counterscreen, luminescence | inhibition, % at 8 µM | 6,200 tested, 77% active | AID 504607;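 active = mean inhibition at 8 µM reaching about 37%, which flags the compound as non-specific, limit read from the data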;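 note: p53-null SaOS-2 cells with luciferase driven by a doxycycline-inducible promoter; compound on cells about two nights before reading with doxycycline added after day one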
Hits are given with their value; i = inactive; nt = no result shown.

SMILES	CF NFkB inh	ABHD5 PLIN5 PPI	KKLEB cytotox	Mdm2-MdmX inh	HIF-2a block	Peg3 promoter	Mdm2 MdmX conf	others
O=C(NC(=S)Nc1ccc(NC(=O)c2cccs2)cc1)c1cc2ccccc2o1	i	i	i	52.4	i	i	i
COC(=O)C1=CN(c2ccccc2OC)C(N)=C(C#N)C1c1cccc([N+](=O)[O-])c1 (stereo not drawn)	nt	i	nt	nt	i	nt	nt
CN(CC1CCCO1)S(=O)(=O)c1ccc(C(=O)Nc2nc(-c3ccccn3)cs2)cc1 (stereo not drawn)	i	i	i	89	i	54	80	FLuc counter=i
CN1C(=O)c2cccc3c(S(=O)(=O)Nc4ccccn4)ccc1c23	i	i	i	56	i	i	41	FLuc counter=79
CCCCCCCCn1c(=O)c(C(=O)OC)c(N)c2ccccc21	i	i	i	75.5	i	i	i
Cc1cccc(NC(=O)CNC(=O)COc2cccnc2[N+](=O)[O-])c1C	i	i	i	i	i	i	nt
Cc1cc(C)nc(/N=C(\N)Nc2ccc(OCc3ccccc3)cc2)n1	i	i	i	54	i	i	i
Nc1ncnc2c1ncn2[C@@H]1O[C@H](C(=O)N2CCN(Cc3ccccn3)CC2)[C@@H](O)[C@H]1O	i	i	i	nt	i	i	nt
CCCCN1CC(N2CCN(Cc3ccccc3)CC2)CS1(=O)=O (stereo not drawn)	i	i	i	nt	i	i	nt
CC1CC(C)CN(S(=O)(=O)c2ccc(F)c(C(=O)Nc3ccc(Cl)cc3F)c2)C1 (stereo not drawn)	i	i	i	52	i	i	i
CCc1ccc(/C=C2/SC(=S)N(CCC(=O)Nc3ccc(C(=O)O)cc3)C2=O)cc1	i	i	i	i	i	i	nt
OC(c1ccc(F)cc1)c1nc(-c2cncnc2)cs1 (stereo not drawn)	i	i	i	nt	i	i	nt
O=C(C[C@H]1C[C@H](C(=O)N2CCOCC2)[C@@]2(CCC3CCCC3)c3[nH]c4ccc(Cl)cc4c3CCN2C1=O)NCC12CC3CC(CC(C3)C1)C2	i	i	i	84	i	i	70	FLuc counter=i
CC(C)[C@@]1(c2ccccc2)ON(c2ccccc2C(F)(F)F)C1=O	nt	nt	nt	i	nt	nt	nt
CC(C)(C)NC(=O)C(c1ccc(-c2ccccc2)cc1)N(C[C@H]1CC[C@@H]([C@@H]2CC[C@H](CO)O2)O1)C(=O)c1ccc2ccccc2c1 (stereo partly drawn)	i	i	i	i	i	i	nt
CC1(C)CCCN(Cc2c(O)ccc3c(=O)c(-c4nc5ccccc5s4)c(N)oc23)C1	i	i	i	i	i	i	nt
Cc1ccc(C(C)C)c(OCC(=O)Nc2sc3c(c2C#N)CC(C)(C)NC3(C)C)c1	i	i	i	59	i	i	i	FLuc counter=81
S=C(NCCCc1cnc[nH]1)NCCCN(Cc1ccc(Cl)cc1)c1ccc(Br)cn1	i	i	i	nt	i	94	nt
CCn1c2ccccc2c2cc(NC(=O)c3coc(=O)c(Br)c3)ccc21	i	i	i	74	i	i	i	FLuc counter=38
O=C1OC(Nc2nc3ccccc3s2)c2ccccc21 (stereo not drawn)	i	i	i	i	i	i	nt
COc1ccc(NC(=O)c2nc(C)c(C3(C)CC(c4cccnc4)=NO3)s2)cc1 (stereo not drawn)	i	i	i	60	i	i	59	FLuc counter=66
COc1ccc(CN2C[C@@H](CO)O[C@@H](n3cnc4c(N5CCN(CCO)CC5)ncnc43)C2)cc1	i	i	i	nt	i	i	nt
CCC[C@H]1NC(=O)[C@H](C)N(C)C(=O)C(C)(C)C(=O)C(C)NC(=O)[C@H](Cc2ccc(OC)cc2)N(C)C(=O)[C@H](C(C)C)N(C)C(=O)CNC(=O)[C@H](CC(C)C)N(C)C(=O)CNC(=O)[C@H]([C@@H](C)CC)OC(=O)[C@H]1C (stereo partly drawn)	nt	nt	nt	94	nt	nt	91	FLuc counter=i
Cc1cc(C(=O)NCCCN(C)C)c2ccccc2n1	i	i	i	nt	i	i	nt
COc1cc(NC(=O)c2cccc([N+](=O)[O-])c2)ccc1NC(=O)c1cc2ccccc2o1	i	i	i	81.4	i	i	i	FLuc counter=87.8
SMILES	CF NFkB inh	ABHD5 PLIN5 PPI	KKLEB cytotox	Mdm2-MdmX inh	HIF-2a block	Peg3 promoter	Mdm2 MdmX conf	others
COc1cccc(/C=N/NC(=O)c2nc(-c3ccccc3)cc(-c3ccccc3)n2)c1O	i	i	i	51	i	i	i
Cc1cccc(CN2CCN(C3CN(C4CCCCC4)S(=O)(=O)C3)CC2)c1 (stereo not drawn)	i	i	i	nt	i	i	nt
Cc1nc([N+](=O)[O-])c(Br)n1Cc1ccccc1	i	i	i	i	i	i	nt
COc1ccc(Nc2ncnc3ccc(Br)cc23)cc1OC	i	i	i	58	i	i	64	FLuc counter=i
C[C@@H]1CN([C@@H](C)CO)S(=O)(=O)c2ccc(/C=C/c3ccccc3)cc2O[C@@H]1CN(C)Cc1ccc(C(=O)O)cc1	i	i	i	nt	i	i	nt
O=C1c2ccccc2C(=O)c2c1cccc2N(CCO)CCO	i	i	i	i	i	i	nt
OC[C@@H]1[C@@H](c2ccccc2)C(c2ccc(F)cc2)=NN1c1ccccc1	i	i	i	i	i	i	nt
O=C(NCc1ccccc1)c1cc(C2COCCN2C(=O)c2ccc3c(c2)CCO3)on1 (stereo not drawn)	i	i	i	nt	i	i	nt
Cn1cccc2[nH]c(=O)nc1-2	i	i	i	i	i	i	nt
COc1cc(/C=C/C(=O)NCCn2c(C)cc3ccccc32)cc(OC)c1OC	i	i	i	i	i	i	nt
O=C(COC(=O)c1ccccc1)NCCCCc1ccccc1	i	i	i	nt	i	i	nt
CC(=O)c1nn(-c2cccc(Br)c2)cc1C(=O)c1ccc2ccccc2c1	i	i	i	63	i	i	i
CCN1C(=O)c2cccc3c(S(=O)(=O)NCc4ccccc4)ccc1c23	i	i	i	i	i	i	nt
CC(=O)Oc1ccc(C(=O)Nc2cccc(C(=O)c3cccc(NC(=O)c4ccc(OC(C)=O)cc4)c3)c2)cc1	i	i	i	79.3	i	i	i	FLuc counter=85.5
CC#CCN1c2ccccc2[C@]23C[C@@H](C(=O)OC)N(C(=O)c4ccc(Br)cc4)C2=NC(C(=O)OC)=C(C(=O)OC)[C@H]13	nt	nt	nt	96	nt	nt	76	FLuc counter=68
Cc1cc(C)c(C(=O)/C=C/C=C/c2ccccc2)c(=O)[nH]1	i	i	i	i	i	i	nt
COc1cc(C(=O)NC(=S)N(C)Cc2ccccc2)cc(OC)c1OC	i	i	i	i	i	i	nt
COC(=O)C1=C(C)N(Cc2ccccc2)C(=NCCc2cccnc2)N[C@H]1c1ccc(Br)cc1	i	i	i	85	i	94	47	FLuc counter=54
CCOc1ccc(CCN2C(=S)N([C@@H](CC(C)C)CN3CCCC3CN3C(=S)NC[C@@H]3CC(C)C)C[C@@H]2Cc2ccccc2)cc1 (stereo partly drawn)	i	i	i	nt	i	i	nt

Source: PubChem BioAssay
